Measurements taken from PubChem BioAssay AID1159580 (chemical genetic matrix, 2015).
Values joined by “and” are separate entries in the source; they are usually repeats but may differ in a detail not shown here. Equal entries are not always repeated. About 2,000 (36%) of roughly 5,500 compounds were called active. Not shown: some 18% with an inconclusive outcome. Rule as the data show it: active = normalized growth mostly below about 0.91 (no sharp cut-off); inconclusive = no clear call, values can overlap the other calls; inactive = mostly above about 0.92. The list shows a part of the results.

Test: chemical genetic growth profiling, strain panel (AID 1159580);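 also: tested at 20 µM; growth read once vehicle control cultures reached saturation at 30 °C; 1 = growth at the plate median or of vehicle wells; lower values mean less growth of the strain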
Conditions: S. cerevisiae deletion strains, growth OD

Measured: normalized growth

CC(=O)O[C@H]1CC[C@]2(C)C3CC[C@@]4(C)C(CC5O[C@@]6(CCC(C)CO6)[C@@H](C)C54)C3CC[C@@H]2C1 (stereo not given in full)
inactive: locus YAL021C, strain ccr4, stronger effect = lower value 1.02 | locus YAL026C, strain drs2, stronger effect = lower value 1.02 | locus YAL030W, strain snc1, stronger effect = lower value 1.01 | locus YBL061C, strain skt5, stronger effect = lower value 1.01 | locus YBR009C, strain hhf1, stronger effect = lower value 1.03 | locus YBR021W, strain FUR4, stronger effect = lower value 0.996 | locus YBR023C, strain chs3, stronger effect = lower value 1.01 | locus YBR171W, strain sec66, stronger effect = lower value 1.03 | locus YBR229C, strain ROT2, stronger effect = lower value 0.99 | locus YBR231C, strain swc5, stronger effect = lower value 1 | locus YBR279W, strain paf1, stronger effect = lower value 1.01 | locus YCL011C, strain gbp2, stronger effect = lower value 1 | locus YCL016C, strain dcc1, stronger effect = lower value 1.01 | locus YCL029C, strain bik1, stronger effect = lower value 0.993 | locus YCL069W, strain vba3, stronger effect = lower value 1.02 | locus YCR088W, strain abp1, stronger effect = lower value 1.02 | locus YDL005C, strain med2, stronger effect = lower value 1.03 | locus YDL035C, strain GPR1, stronger effect = lower value 1.03 | locus YDL040C, strain nat1, stronger effect = lower value 1 | locus YDL074C, strain BRE1, stronger effect = lower value 1.02 | locus YDL101C, strain DUN1, stronger effect = lower value 0.986 | locus YDL185W, strain tfp1, stronger effect = lower value 0.986 | locus YDL192W, strain arf1, stronger effect = lower value 0.997 | locus YDR001C, strain nth1, stronger effect = lower value 1.01 | locus YDR069C, strain doa4, stronger effect = lower value 1.01 | locus YDR101C, strain arx1, stronger effect = lower value 0.992 | locus YDR137W, strain rgp1, stronger effect = lower value 1.04 | locus YDR159W, strain sac3, stronger effect = lower value 1.01 | locus YDR162C, strain NBP2, stronger effect = lower value 1.02 | locus YDR195W, strain ref2 1.03 | locus YDR297W, strain sur2, stronger effect = lower value 1 | locus YDR318W, strain mcm21, stronger effect = lower value 0.997 | locus YDR334W, strain swr1, stronger effect = lower value 1.03 | locus YDR335W, strain msn5, stronger effect = lower value 1.02 | locus YDR388W, stronger effect = lower value 0.991 | locus YDR392W, strain spt3, stronger effect = lower value 1.03 | locus YDR502C, strain sam2, stronger effect = lower value 0.977 | locus YEL003W, strain gim4, stronger effect = lower value 1.03 | locus YEL037C, strain rad23, stronger effect = lower value 1.02 | locus YEL061C, strain CIN8 (second series), stronger effect = lower value 1.05 | locus YEL061C, strain CIN8, stronger effect = lower value 1 | locus YER015W, strain faa2, stronger effect = lower value 1.01 | locus YER016W, strain bim1, stronger effect = lower value 1 | locus YER110C, stronger effect = lower value 0.991 | locus YER111C, strain swi4, stronger effect = lower value 1.02 | locus YER155C, strain BEM2 (second series), stronger effect = lower value 1.04 | locus YER155C, strain BEM2, stronger effect = lower value 0.975 | locus YER167W, strain BCK2, stronger effect = lower value 0.998 | locus YFR010W, strain ubp6, stronger effect = lower value 1.01 | locus YGL078C, strain dbp3, stronger effect = lower value 0.98 | locus YGL167C, strain pmr1, stronger effect = lower value 1 | locus YGL173C, strain kem1, stronger effect = lower value 1.01 | locus YGL227W, strain vid30, stronger effect = lower value 1.02 | locus YGL240W, strain doc1, stronger effect = lower value 1.02 | locus YGL248W, strain PDE1, stronger effect = lower value 0.985 | locus YGL253W, strain hxk2, stronger effect = lower value 1.01 | locus YGR135W, strain pre9, stronger effect = lower value 0.97 | locus YGR229C, strain SMI1, stronger effect = lower value 1.08 | locus YGR252W, strain gcn5, stronger effect = lower value 0.949 | locus YHR013C, strain ard1, stronger effect = lower value 1.01 | locus YHR027C, strain rpn1, stronger effect = lower value 1.02 | locus YHR030C, strain SLT2, stronger effect = lower value 0.989 and 0.998 | locus YHR079C, strain IRE1 (second series), stronger effect = lower value 0.989 | locus YHR079C, strain IRE1, stronger effect = lower value 1.01 | locus YHR094C, strain hxt1, stronger effect = lower value 0.996 | locus YHR129C, strain ARP1, stronger effect = lower value 0.996 | locus YHR142W, strain chs7, stronger effect = lower value 1.03 | locus YHR200W, strain rpn10, stronger effect = lower value 0.989 | locus YIL066C, strain RNR3, stronger effect = lower value 1.01 | locus YIL073C, strain SPO22, stronger effect = lower value 1.06 | locus YIL125W, strain kgd1, stronger effect = lower value 1 | locus YIR030C, strain dcg1, stronger effect = lower value 0.992 | locus YJL092W, strain hpr5, stronger effect = lower value 1.03 | locus YJL095W, strain BCK1 (second series), stronger effect = lower value 1 | locus YJL095W, strain BCK1, stronger effect = lower value 0.987 and 1.01 | locus YJL115W, strain asf1, stronger effect = lower value 1.01 | locus YJL129C, strain trk1, stronger effect = lower value 1.03 | locus YJL134W, strain LCB3, stronger effect = lower value 0.987 | locus YJL154C, strain vps35, stronger effect = lower value 1.01 | locus YJL164C, strain tpk1, stronger effect = lower value 1.01 | locus YJL166W, strain qcr8, stronger effect = lower value 1.01 | locus YJL168C, strain set2, stronger effect = lower value 0.993 | locus YJL187C, strain SWE1 (second series), stronger effect = lower value 0.975 | locus YJL187C, strain SWE1, stronger effect = lower value 1.01 | locus YJR043C, strain POL32, stronger effect = lower value 1.01
